Shown are actives, neighbours in structure and some others; about 1.1% of the full set was active somewhere.
NCOA1 inh: inhibitors of human steroid receptor coactivator 1 (SRC1); Q15788; HEK293 GAL4-SRC1 luciferase reporter, luminescence; inhibition, % at 3.6 µM; 0.12% of 360,000 active; AID 588354;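 active means inhibition above the campaign mean plus 3 SD, with each screening campaign given its own cutoff, cut at about 60% in these data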
COUP-TFII inh: blocks human COUP-TFII nuclear receptor | HEK293T NGFI-A luciferase reporter, luminescence | inhibition, % at 8.6 µM | P24468 | 0.7% of 370,000 active;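 active means inhibition above a per-plate cutoff, mean inhibition of test wells between control levels plus 3 SD, cut at about 38% in these data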;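 further: cells cotransfected with COUP-TFII expression vector driving the NGFI-A reporter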
Target sequence (P24468 whole entry, looked up): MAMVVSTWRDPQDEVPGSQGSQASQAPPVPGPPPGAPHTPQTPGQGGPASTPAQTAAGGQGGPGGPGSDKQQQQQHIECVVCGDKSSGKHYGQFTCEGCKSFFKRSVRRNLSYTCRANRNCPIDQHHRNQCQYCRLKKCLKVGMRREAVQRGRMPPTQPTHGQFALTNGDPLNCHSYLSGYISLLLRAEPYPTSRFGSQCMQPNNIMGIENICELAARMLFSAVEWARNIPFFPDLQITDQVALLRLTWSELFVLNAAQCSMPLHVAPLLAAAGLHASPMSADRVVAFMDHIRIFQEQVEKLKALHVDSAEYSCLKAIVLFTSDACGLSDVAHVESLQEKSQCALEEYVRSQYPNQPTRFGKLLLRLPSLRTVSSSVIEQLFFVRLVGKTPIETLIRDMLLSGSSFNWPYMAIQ
LRH-1 inv ag: inverse agonists of human LRH-1 (NR5A2); 0.13% of 360,000 active; inhibition, % at 3.6 µM; HEK293T StAR-luciferase reporter, LRH-1 transfected, 24 h;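 active means inhibition above the mean inhibition of all tested compounds plus 3 SD, cut at about 73% in these data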
SRC3 inh: human NCOA3 inhibition | Q9Y6Q9 | HEK293 GAL4-SRC3 luciferase reporter, luminescence | inhibition, % at 3.6 µM | 0.17% of 360,000 active;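 active means inhibition above a per-campaign cutoff, the mean of all compounds plus 3 SD, cut at about 60% in these data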;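 further: higher means less SRC3-driven luciferase light from the GAL4 reporter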
SRC2 inh: human SRC2 (NCOA2) inhibition; HEK293 GAL4-SRC2 luciferase reporter, luminescence; 0.17% of 370,000 active; Q15596; inhibition, % at 9 µM;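 active means inhibition above the mean inhibition of all tested compounds plus 3 SD, set per campaign, cut at about 52% in these data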
GalR3 antag: human GalR3 antagonism | HEK293 GalR3-CNG cAMP membrane potential fluorescence; galR3 body fused to GalR1 C-terminus | O60755 | 0.44% of 360,000 active | inhibition, % at 3 µM;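 active means inhibition above the screen-wide average plus 3 SD, cut at about 13% in these data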;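 further: forskolin and galanin both at EC90 stimulate the cells; cAMP rise reported by CNG channel membrane potential dye signal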
VP16 Luc counter: counter-screen for COUP-TFII antagonists: inhibitors of VP16. 25% of 2,500 active. AID 687007. inhibition, % at 8.5 µM. shares compounds with COUP-TFII inh. HEK293 Gal4-VP16 luciferase reporter, luminescence; in the data active means inhibition above about 13%
COUP-TFII conf: COUP-TFII (NR2F2) inhibition, confirmation assay. shares compounds with COUP-TFII inh. HEK293 NGFI-A luciferase reporter, luminescence. inhibition, % at 8.5 µM. 45% of 2,500 active. AID 687008;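 active means mean inhibition over three repeats above a set limit taken from the earlier primary screen, cut at about 38% in these data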
A number is an active result.

CN1CCN(c2ccc([N+](=O)[O-])c3no[n+]([O-])c23)CC1 was read as NCOA1 inh 96, COUP-TFII inh 98, LRH-1 inv ag 93, SRC3 inh 94, SRC2 inh 94, GalR3 antag inactive, VP16 Luc counter 96 and COUP-TFII conf 109.
`O=C(Nc1ccccc1)c1cccn(Cc2ccccc2)c1=O` gave NCOA1 inh inactive, COUP-TFII inh inactive, LRH-1 inv ag inactive, SRC3 inh inactive, SRC2 inh inactive and GalR3 antag inactive.
For CC(=O)O[C@H]1C[C@@H]2OC3C=C(C)CCC3(C)[C@@]1(C)[C@@]21CO1 (some centres undefined) the results were NCOA1 inh 94, COUP-TFII inh 77, LRH-1 inv ag 97, SRC3 inh 92, SRC2 inh 69, GalR3 antag inactive, VP16 Luc counter 16 and COUP-TFII conf 72.
For CCCC1(CC(C)C)C(=O)NC(=S)NC1=O the results were NCOA1 inh inactive, COUP-TFII inh inactive, LRH-1 inv ag inactive, SRC3 inh inactive, SRC2 inh inactive and GalR3 antag inactive.
CC(C)c1oc(=O)cc2c1[C@@H](O)[C@H]1OC(=O)[C@@]3(C)CC[C@@H](O)[C@@]2(C)C13 (some centres undefined) was read as NCOA1 inh inactive, COUP-TFII inh 42, LRH-1 inv ag inactive, SRC3 inh 62, SRC2 inh inactive, GalR3 antag inactive, VP16 Luc counter inactive and COUP-TFII conf inactive.
For O=P1(NCCCl)OCCC(OO)N1CCCl (centres undefined) the results were COUP-TFII inh inactive, LRH-1 inv ag inactive, SRC2 inh inactive and GalR3 antag inactive.
C[C@H]1CNCCN1c1ccc(N2CC[C@H](O)C2)c(C#N)c1 was read as COUP-TFII inh inactive, SRC2 inh inactive and GalR3 antag inactive.
`CC(C)(C)NC(=O)C1CN=C(c2ccccc2)c2cc(Cl)ccc2N1C(=O)C1CCC1` (centres undefined) gave COUP-TFII inh inactive and SRC2 inh inactive.
For Cc1ccc(-c2cc(-c3ccc(C)cc3)[n+](-c3ccc(C(=O)[O-])cc3)c(-c3ccc(C)cc3)c2)cc1 the results were NCOA1 inh inactive, COUP-TFII inh inactive, LRH-1 inv ag inactive, SRC3 inh inactive, SRC2 inh inactive and GalR3 antag inactive.
C[C@H]1CCC/C=C/[C@@H]2C[C@H](O)C[C@H]2[C@@H](O)/C=C/C(=O)O1 was read as NCOA1 inh inactive, COUP-TFII inh 53, LRH-1 inv ag inactive, SRC3 inh inactive, SRC2 inh inactive, GalR3 antag inactive, VP16 Luc counter 18 and COUP-TFII conf inactive.
`CC(C)c1oc(=O)cc2c1[C@@H](O)[C@H]1OC(=O)[C@@]3(C)C[C@@H](O)[C@@H](O)[C@@]2(C)C13` (some centres undefined) gave NCOA1 inh inactive, COUP-TFII inh 41, LRH-1 inv ag 92, SRC3 inh 76, SRC2 inh inactive, GalR3 antag inactive, VP16 Luc counter inactive and COUP-TFII conf inactive.
For CCOC(=O)c1cccc(-[n+]2c(-c3ccccc3)cc(-c3ccccc3)cc2-c2ccccc2)c1 the results were NCOA1 inh inactive, COUP-TFII inh inactive, LRH-1 inv ag inactive, SRC3 inh inactive, SRC2 inh inactive and GalR3 antag inactive.
For Cc1ccccc1-[n+]1c(-c2ccccc2)cc(-c2ccccc2)cc1-c1ccccc1 the results were NCOA1 inh inactive, COUP-TFII inh 68, LRH-1 inv ag inactive, SRC3 inh 67, SRC2 inh inactive, GalR3 antag inactive, VP16 Luc counter 22 and COUP-TFII conf 77.
Screening Cc1oc(-c2ccccc2Cl)nc1CN1C(=O)CN=C(c2ccccc2)c2ccccc21 returned NCOA1 inh inactive, COUP-TFII inh inactive, LRH-1 inv ag inactive, SRC3 inh inactive, SRC2 inh inactive and GalR3 antag inactive.
`c1ccc(-c2cc(-c3ccccc3)[n+](-c3ccccc3)c(-c3ccccc3)c2)cc1` gave NCOA1 inh inactive, COUP-TFII inh 73, LRH-1 inv ag inactive, SRC3 inh 66, SRC2 inh inactive, GalR3 antag inactive, VP16 Luc counter 15 and COUP-TFII conf 45.
Screening O=C(Nc1ccncc1)c1cccn(Cc2ccccc2)c1=O returned NCOA1 inh inactive, COUP-TFII inh 66, LRH-1 inv ag inactive, SRC3 inh inactive, SRC2 inh inactive, GalR3 antag inactive, VP16 Luc counter inactive and COUP-TFII conf 51.
Screening CN(C)c1ccc(-[n+]2c(-c3ccccc3)cc(-c3ccccc3)cc2-c2ccccc2)cc1 returned NCOA1 inh inactive, COUP-TFII inh 86, LRH-1 inv ag 90, SRC3 inh 82, SRC2 inh inactive, GalR3 antag inactive, VP16 Luc counter 27 and COUP-TFII conf 90.
`CC(=O)OC1CC2OC3C=C(C)CCC3(C)C1(C)C21CO1` (centres undefined) gave NCOA1 inh 96, COUP-TFII inh 85, LRH-1 inv ag 103, SRC3 inh 95, SRC2 inh 69, GalR3 antag inactive, VP16 Luc counter 17 and COUP-TFII conf 72.
`O=C(NC(CCC(O)CO)P(=O)(Oc1ccccc1)Oc1ccccc1)OCc1ccccc1` (centres undefined) gave COUP-TFII inh inactive and SRC2 inh inactive.
Screening CC(C)C(C(=O)NC(C)(C)C)N1C(=O)CN=C(c2ccccc2)c2ccccc21 (centres undefined) returned COUP-TFII inh inactive and SRC2 inh inactive.
For CS(=O)(=O)c1ccc(C2=C(CNC(=O)c3ccc([N+](=O)[O-])cc3)[C@H]3CC[C@@H](C2)N3CCOc2ccccc2)cc1 the results were NCOA1 inh inactive, COUP-TFII inh inactive, LRH-1 inv ag inactive, SRC3 inh inactive, SRC2 inh inactive and GalR3 antag inactive.
`O=[N+]([O-])c1ccc(N2CCOCC2)c2cccnc12` gave NCOA1 inh inactive, COUP-TFII inh inactive, LRH-1 inv ag inactive, SRC3 inh inactive, SRC2 inh inactive and GalR3 antag inactive.
`COc1ccc(CC2C(=O)NC(C)C(=O)N(C)C3C(=O)N(C)C(Cc4ccc(O)c(c4)Oc4ccc(cc4)C3O)C(=O)NC(C)C(=O)NC(C)C(=O)N2C)cc1` (centres undefined) gave NCOA1 inh 96, COUP-TFII inh 89, LRH-1 inv ag 99, SRC3 inh 94, SRC2 inh 75, GalR3 antag inactive, VP16 Luc counter 27 and COUP-TFII conf 91.

Bioassay records deposited in PubChem BioAssay by The Scripps Research Institute Molecular Screening Center.
